# Reference: PubChem BioAssay
# Active and inactive are the calls of the source.
# Tests used:
# Albumin (Bos taurus) = Albumin (Bos taurus) (UniProt P02769); assay: compounds binding labelled BSA control protein – biochemical, small-molecule microarray, Alexa647 label, 635/667 nm fluorescence, artefact control for SMM control protein annotation, profiling panel (AID 1118); conditions: BSA-A647 binding, fluorescence 635 nm, higher = more signal;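 note: score merges 667 nm emission intensity and signal-to-noise per printed compound spot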
# [1] = probe aXIP binding to arrayed compounds – biochemical, NeuroSMM set, 635/667 nm fluorescence, primary screen (AID 1119); conditions: small-molecule microarray, higher = more signal, called active from +8 up or from −8 down;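 note: probe is the protein aXip251-270 applied at 1 µg/mL to compound-printed slides; binding of probe to printed compounds measured as 667 nm fluorescence plus signal to noise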
# [2] = probe aNOTCH3 binding on compound microarray – biochemical, small-molecule microarray, 635/667 nm fluorescence, primary screen (AID 1120); conditions: higher = more signal;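 note: probe is a biotin-tagged antibody raised against NOTCH3 rather than NOTCH3 protein; score merges spot fluorescence near 667 nm with spot signal to noise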
# [3] = probe aNOTCH2 binding on compound microarray – biochemical, small-molecule microarray, 635/667 nm fluorescence, primary screen (AID 1121); conditions: higher = more signal;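 note: score merges feature fluorescence read at 667 nm with its signal to noise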
# [4] = target: Carbonic anhydrase 2 (Homo sapiens) (UniProt P00918); assay: compounds binding carbonic anhydrase 2 – biochemical, small-molecule microarray, Alexa647-labelled CAII, profiling panel (AID 1122); conditions: CAII-A647 binding fluorescence, higher = more signal
# [5] = COS7 lysate on small-molecule microarray, probe aHis, 635 nm (AID 1123); conditions: COS7 cell lysate, fluorescence, higher = more signal;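 note: z-score combines 667nm fluorescence intensity with signal-to-noise per printed compound spot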
# [6] = probe aLAP1 signal on lysate-treated microarray – cell lysate, small-molecule microarray, COS7 lysate, primary screen (AID 1124); conditions: probe aLAP1, fluorescence, higher = more signal;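 note: lysate comes from COS7 cells expressing LAP1 and is applied at 0.3 µg/mL; score merges spot fluorescence near 667 nm with signal-to-noise over triplicate slides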
# Sam68 (KHDRBS1) = assay: compounds binding KHDRBS1 protein – biochemical, small-molecule microarray, 635 nm fluorescence, primary screen (AID 1125); conditions: higher = more signal;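 note: score merges 667 nm channel intensity with signal to noise over triplicate slides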
# [7] = system: Chordin-like protein 2 (CHRDL2); assay: compounds binding chordin-like 2 – biochemical, small-molecule microarray, 635 nm fluorescence, primary screen (AID 1126); conditions: fluorescence 635 nm, higher = more signal;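 note: printed compound slides probed with Chrdl2 protein at 4 µg/mL for 1 h at 4 C; score merges 667 nm emission intensity with signal to noise over three replicate slides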
# [8] = target: Concanavalin-A (Canavalia ensiformis) (UniProt P02866); assay: compounds binding concanavalin A lectin – biochemical, small-molecule microarray, Alexa647 label, 635 nm, artefact control for SMM control protein annotation, primary screen (AID 1127); conditions: ConA-A647 binding fluorescence, higher = more signal;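 note: z combines 667 nm emission intensity with signal-to-noise across three replicate slides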
# [9] = compounds binding Alexa647 anti-His antibody – biochemical, small-molecule microarray, 635 nm fluorescence, artefact control for SMM control protein annotation, primary screen (AID 1128); conditions: higher = more signal;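 note: score merges feature fluorescence with signal-to-noise for each printed compound spot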
# [10] = system: Human papillomavirus type 1a E7 protein (residues 1-88); assay: HPV1a E7 small-molecule binders, primary screen, biochemical, small-molecule microarray, residues 1-88, 635 nm (AID 1129); conditions: small-molecule microarray binding, fluorescence 635 nm; higher = more signal
# [11] = target: Focal adhesion kinase 1 (Homo sapiens) (UniProt Q05397); assay: PTK2 protein binding on printed compound slides – biochemical, small-molecule microarray, 635/667 nm fluorescence, BSA, DTT, primary screen (AID 1130); conditions: 635 nm fluorescence, higher = more signal;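 note: composite of spot emission at 667 nm and signal to noise over triplicate slides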
# [12] = system: Fibrinogen (Alexa647-labelled); assay: Alexa647-fibrinogen binding to printed small molecules – biochemical, small-molecule microarray, 635/667 nm fluorescence, artefact control for SMM control-protein annotation, profiling panel (AID 1131); conditions: fibrinogen-A647 binding fluorescence, higher = more signal;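 note: z-score merges 667 nm fluorescence with per-spot signal-to-noise over triplicate slides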
# [13] = target: Follistatin (Homo sapiens) (UniProt P19883); assay: FST protein binding to printed compounds – biochemical, small-molecule microarray, 635/667 nm fluorescence, primary screen (AID 1132); conditions: 635 nm fluorescence, higher = more signal
# [14] = target: Fibroblast growth factor 2 (Homo sapiens) (UniProt P09038); assay: basic fibroblast growth factor binding to printed compounds – biochemical, small-molecule microarray, 635/667 nm fluorescence, primary screen (AID 1133); conditions: FGF2, fluorescence 635/667, higher = more signal
# [15] = JC-1 mitochondrial potential readout, lung cancer cells – cell-based, A549, JC-1 fluorescence, basal, 24 h, 100 nL, profiling panel (AID 1138); conditions: higher = more signal;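 note: A549 lung adenocarcinoma cells under basal conditions with no added stimulus; test concentration not given here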
# Lefty1 = Lefty1 protein binding to printed compounds – biochemical, small-molecule microarray, 635/667 nm fluorescence, primary screen (AID 1139); conditions: fluorescence 635/667, higher = more signal
# [16] = system: wheat germ agglutinin (Triticum aestivum), Alexa647-labelled; assay: Alexa647-WGA lectin binding to printed small molecules – biochemical, small-molecule microarray, 635/667 nm fluorescence, artefact control for SMM control-protein annotation, profiling panel (AID 1140); conditions: WGA-A647 binding, 635 nm fluorescence, higher = more signal;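 note: score merges 667 nm feature emission with signal to noise over triplicate slides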
# [17] = target: Luciferin 4-monooxygenase (Photinus pyralis) (UniProt P08659); assay: inhibition of purified Photinus pyralis luciferase – biochemical, luminescence, purified enzyme, 2006 set, primary screen (AID 1141); conditions: purified firefly luciferase, SteadyGlo luminescence, 30 min; higher = more signal, called active from +8 up or from −8 down;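 note: cell-free assay with purified firefly luciferase at 100 ng per well in PBS; test concentration not given here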
# Chain of Luciferin 4-monooxygenase (Photinus pyralis) (P08659 whole entry, looked up): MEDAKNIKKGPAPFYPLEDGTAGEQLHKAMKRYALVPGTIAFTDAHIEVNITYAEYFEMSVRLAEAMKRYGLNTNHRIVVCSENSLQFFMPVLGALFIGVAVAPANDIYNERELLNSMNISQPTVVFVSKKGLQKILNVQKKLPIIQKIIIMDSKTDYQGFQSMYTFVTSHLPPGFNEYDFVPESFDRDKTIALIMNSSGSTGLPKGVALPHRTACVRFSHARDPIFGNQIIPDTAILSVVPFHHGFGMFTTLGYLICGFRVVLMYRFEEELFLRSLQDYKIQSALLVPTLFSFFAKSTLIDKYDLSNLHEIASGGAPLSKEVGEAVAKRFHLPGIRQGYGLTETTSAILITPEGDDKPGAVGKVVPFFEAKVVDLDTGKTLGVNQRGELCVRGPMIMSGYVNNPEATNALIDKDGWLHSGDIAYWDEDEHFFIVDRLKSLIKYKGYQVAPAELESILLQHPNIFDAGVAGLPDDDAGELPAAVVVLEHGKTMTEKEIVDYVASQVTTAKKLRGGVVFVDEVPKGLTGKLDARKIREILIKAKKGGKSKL
# Chain of Concanavalin-A (Canavalia ensiformis) (P02866 whole entry, looked up): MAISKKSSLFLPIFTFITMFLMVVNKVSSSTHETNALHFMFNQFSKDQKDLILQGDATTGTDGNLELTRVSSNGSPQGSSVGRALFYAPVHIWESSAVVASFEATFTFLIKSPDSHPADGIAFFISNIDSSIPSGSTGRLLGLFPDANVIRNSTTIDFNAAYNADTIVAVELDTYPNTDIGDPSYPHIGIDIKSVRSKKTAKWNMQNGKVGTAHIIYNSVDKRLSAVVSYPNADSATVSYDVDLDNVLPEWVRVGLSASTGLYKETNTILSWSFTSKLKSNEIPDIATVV
# Chain of Albumin (Bos taurus) (P02769 whole entry, looked up): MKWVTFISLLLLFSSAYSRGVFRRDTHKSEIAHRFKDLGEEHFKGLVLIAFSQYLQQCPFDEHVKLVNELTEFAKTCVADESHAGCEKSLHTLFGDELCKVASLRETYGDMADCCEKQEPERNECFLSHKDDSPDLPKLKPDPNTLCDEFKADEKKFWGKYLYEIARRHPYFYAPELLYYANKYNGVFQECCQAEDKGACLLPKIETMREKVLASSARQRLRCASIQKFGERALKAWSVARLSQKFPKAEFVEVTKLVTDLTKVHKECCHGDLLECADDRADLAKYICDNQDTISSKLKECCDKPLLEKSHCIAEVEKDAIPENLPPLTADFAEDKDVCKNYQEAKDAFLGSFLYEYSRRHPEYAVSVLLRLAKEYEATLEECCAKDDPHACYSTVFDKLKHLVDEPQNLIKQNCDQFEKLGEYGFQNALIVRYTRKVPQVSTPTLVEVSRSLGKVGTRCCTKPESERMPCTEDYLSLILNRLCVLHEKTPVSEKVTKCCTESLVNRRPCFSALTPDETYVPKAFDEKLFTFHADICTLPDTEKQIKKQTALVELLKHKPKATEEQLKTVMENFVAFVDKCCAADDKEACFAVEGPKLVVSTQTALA
# Chain of Fibroblast growth factor 2 (Homo sapiens) (P09038 whole entry, looked up): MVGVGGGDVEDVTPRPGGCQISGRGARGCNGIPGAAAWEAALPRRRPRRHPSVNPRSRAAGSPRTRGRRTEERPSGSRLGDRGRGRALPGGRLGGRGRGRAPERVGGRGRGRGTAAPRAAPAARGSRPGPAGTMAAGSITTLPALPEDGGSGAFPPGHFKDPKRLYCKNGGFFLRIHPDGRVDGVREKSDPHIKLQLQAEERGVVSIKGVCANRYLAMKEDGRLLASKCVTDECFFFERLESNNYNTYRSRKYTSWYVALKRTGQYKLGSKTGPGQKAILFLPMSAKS
# Chain of Follistatin (Homo sapiens) (P19883 whole entry, looked up): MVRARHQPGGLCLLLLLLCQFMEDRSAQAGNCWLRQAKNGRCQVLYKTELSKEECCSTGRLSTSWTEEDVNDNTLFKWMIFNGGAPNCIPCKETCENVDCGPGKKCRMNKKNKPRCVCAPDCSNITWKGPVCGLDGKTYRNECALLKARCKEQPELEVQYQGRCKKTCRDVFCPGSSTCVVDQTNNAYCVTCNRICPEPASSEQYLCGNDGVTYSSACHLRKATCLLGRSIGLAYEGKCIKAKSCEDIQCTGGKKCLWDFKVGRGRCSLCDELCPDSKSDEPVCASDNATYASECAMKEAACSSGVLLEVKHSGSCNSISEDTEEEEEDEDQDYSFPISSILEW
# Chain of Focal adhesion kinase 1 (Homo sapiens) (Q05397 whole entry, looked up): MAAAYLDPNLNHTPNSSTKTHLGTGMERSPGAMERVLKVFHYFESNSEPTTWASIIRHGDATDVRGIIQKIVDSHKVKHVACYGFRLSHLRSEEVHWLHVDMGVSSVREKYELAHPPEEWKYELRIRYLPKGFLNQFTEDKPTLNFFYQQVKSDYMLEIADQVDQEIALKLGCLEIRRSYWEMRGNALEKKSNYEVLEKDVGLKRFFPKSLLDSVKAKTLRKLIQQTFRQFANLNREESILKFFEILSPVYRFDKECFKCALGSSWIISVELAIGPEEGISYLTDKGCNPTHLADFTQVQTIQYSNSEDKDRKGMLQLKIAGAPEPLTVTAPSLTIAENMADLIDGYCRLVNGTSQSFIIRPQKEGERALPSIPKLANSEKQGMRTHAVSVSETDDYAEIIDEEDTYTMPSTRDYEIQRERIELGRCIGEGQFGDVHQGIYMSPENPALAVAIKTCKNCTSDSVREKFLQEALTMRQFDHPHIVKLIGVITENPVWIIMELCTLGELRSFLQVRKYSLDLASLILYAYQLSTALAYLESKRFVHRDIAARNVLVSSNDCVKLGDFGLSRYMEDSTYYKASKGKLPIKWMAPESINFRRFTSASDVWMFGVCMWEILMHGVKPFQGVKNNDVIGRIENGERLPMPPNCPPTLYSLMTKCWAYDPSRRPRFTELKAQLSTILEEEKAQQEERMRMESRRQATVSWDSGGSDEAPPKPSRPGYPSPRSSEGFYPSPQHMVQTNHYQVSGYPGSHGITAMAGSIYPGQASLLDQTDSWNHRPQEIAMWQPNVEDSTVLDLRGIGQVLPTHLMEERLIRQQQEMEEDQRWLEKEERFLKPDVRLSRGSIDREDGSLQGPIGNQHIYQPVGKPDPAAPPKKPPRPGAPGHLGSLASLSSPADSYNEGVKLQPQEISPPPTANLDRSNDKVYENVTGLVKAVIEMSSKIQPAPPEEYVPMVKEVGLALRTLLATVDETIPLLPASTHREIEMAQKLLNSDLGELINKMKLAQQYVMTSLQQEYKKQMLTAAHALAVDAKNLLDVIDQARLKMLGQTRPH
Structure (SMILES),composite z-score (Albumin (Bos taurus)),composite Z-score [1],composite z-score [2],composite z-score [3],composite z-score [4],composite z-score [5],composite z-score [6],composite z-score (Sam68 (KHDRBS1)),composite z-score [7],composite z-score [8],composite z-score [9],composite z-score [10],composite z-score [11],composite z-score [12],composite z-score [13],composite z-score [14],z-score [15],composite z-score (Lefty1),composite z-score [16],z-score [17]
C=C(COC)/C(=C/C[C@H](OC(C)=O)c1cccc(OCCO)c1)c1cc(C(=O)OC)ccc1OC,-0.169,0.211 (inactive),-0.0414,-0.0649,0.656,0.193,-0.219,0.705,1.25,-0.0821,0.349,-0.131,-0.402,-0.488,1.51,1.4,-0.0205,1.72,-1.08,-0.727 (inactive)
CN(C)CCCC[C@@H]1NC(=O)[C@@H]2C[C@H](C(=O)NCCCCCNC(=O)CS)[C@H](c3cccc(OCCO)c3)N2C1=O,0.786,1.6 (inactive),-0.15,-0.167,0.82,0.356,0.303,0.528,0.728,0.65,2.04,0.05,0.387,0.119,1.49,1.65,0.43,1.45,0.626,-0.673 (inactive)
C=CCN1C(=O)[C@]2(O[C@H](CCn3cc([C@H](O)c4ccccc4)nn3)[C@@H]([Si](C)(C)c3ccc(OC)cc3)[C@@H]2C)c2cc(N3CCOC3=O)ccc21,0.318,0.2 (inactive),-0.272,-0.201,0.521,0.8,0.0004,0.745,-0.526,0.804,1.13,1.13,0.783,0.811,-0.447,-0.408,1.89,-0.351,0.514,-0.678 (inactive)
COC(=O)C(CC#Cc1ccc2c(c1)[C@]1(C(=O)N2)[C@H](c2ccccc2OCCO)N2[C@H](c3ccccc3)[C@H](c3ccccc3)OC(=O)[C@H]2[C@@H]1C(=O)N1CCCCCCC1)C(=O)OC,-0.314,8.74 (active),2.02,1.1,1.03,4.9,1.41,1.33,1.66,0.773,0.925,1.35,4.83,0.0834,1.56,-0.0426,0.547,1.73,1.66,-1.08 (inactive)
C=C[C@H](OC)[C@@H](OC(=O)Nc1ccc(OC)cc1)c1ccc(OC)c(O)c1,-2.02,-0.403 (inactive),-0.374,-0.181,0.633,-0.844,0.0191,-0.667,-2.31,-2.17,-1.22,-1.3,0.7,-2.93,-0.823,-1.23,1.19,-1.75,-2.18,-1.67 (inactive)
